High-throughput results deposited in PubChem by National Center for Advancing Translational Sciences (NCATS).
The list is not random: actives were taken first. Their share in the collection is about 12%.
FMDV inh – foot and mouth disease virus antiviral activity | FMDV antiviral cell-based qHTS | Potency, µM (series often up to 57.9 µM), for the others: at the top dose activity change, negative = inhibition, hits mostly inhibitors | 410,000 compounds, 1.2% hits | AID 1159524; calls by dose curve; tested in HEK293T cells; also: read-out not given here; potency is read from the fitted curve at half-maximal effect; % is scaled to controls: 0 for no effect and ±100 for the full control effect; nearly all actives have a fitted effect of over 45% in size
Shiga inhibitor – Shiga toxin inhibition; inhibition, % at 38.7 µM; Vero cells, Shiga toxin protein synthesis inhibition reporter; 290,000 compounds, 9.2% hits; AID 2315; in the data active = inhibition mostly above about 28%, no sharp cut-off; inactive = mostly below about 43%; also: 0% is about no effect
Sm TGR block – inhibitors of Schistosoma mansoni thioredoxin glutathione reductase; Q962Y6; purified TGR, DTNB reduction, TNB absorbance 405 nm; Potency, µM (titrated, usually from 114 µM), inactives show at the top dose activity change, negative = inhibition, most hits filed as inhibitors; 360,000 compounds, 3% hits; AID 485364; active = well fitted inhibition curve with a large enough effect; inconclusive = small, poorly fitted or top-dose-only effect; inactive = no such curve, though single readings can be large or run the other way; also: potency is read from the fitted curve at half-maximal effect; % is scaled to controls: 0 for no effect and ±100 for the full control effect; nearly all actives have a fitted effect of over 60% in size
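Kinetic colorimetric format: TGR-catalysed, NADPH-driven DTNB reduction monitored via TNB absorbance. Enzyme dispensed at 20 nM; compound exposure 15 min at room temperature before reaction start.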
Cycloheximide cs – counter-screen for Shiga toxin inhibitors: cycloheximide protein synthesis inhibition | cell reporter, cycloheximide protein synthesis inhibition counterscreen | max response, % | 300,000 compounds, 12% hits | AID 2314; in the data active = max response mostly above about 13%, no sharp cut-off; inactive = mostly below about 14%; also: read at 38.3 µM for the half of the compounds with a filed dose; 0% is about no effect
* hit, by the source's call; ? = inconclusive; nt = not tested or not shown; + = active, no number.

SMILES	FMDV inh	Shiga inhibitor	Sm TGR block	Cycloheximide cs
O=c1c2c3c(sc2n(Cc2cc(=O)n4ccccc4n2)c(=O)n1-c1ccccc1)CCC3	-19.7%	nt	42.7%	nt
COc1ccccc1-c1ccc(/C=N/O)o1	18.3%	36.3	6.6%	10.7
COc1ccc(CNc2nc(-c3c(C)noc3C)nc3ccccc23)c(OC)c1	-13.5%	nt	nt	nt
COCCNc1ccc2cc(S(=O)(=O)N3CCCCC3)ccc2n1	25.2%	nt	2.7%	nt
CCN1CCc2nc(NC(=O)c3ccc4c(c3)OCCO4)sc2C1	38.4%	97.9*	-5.6%	32.9*
COc1ccc(CCN(C)Cc2nc(-c3cnccn3)no2)cc1OC	5.62µM*	-2.4	-19.3%	0.1
CC(C)COc1ccc(-c2nnc(-c3ccncc3)o2)cc1	35.7%	110.8*	1.1%	37.6*
CC(=O)Nc1nonc1-c1nnc(SCc2ccc(F)cc2)n1C	-13.2%	nt	-1.4%	nt
O=C(N/N=C/c1cccs1)c1c[nH]c2ccccc12	41.8%	80.6*	-15.0%	62.3*
Cc1cc(C)n2cc(CSc3nc4ccccc4s3)nc2n1	37.1%	39.5*	2.8%	35.7*
COc1cccc(C2CC(=O)Nc3cc(OC)c(OC)c(OC)c32)c1OC(C)C (stereo unspecified)	30.9%	nt	7.4%	nt
CCOc1ccc(NC(=O)CC2Nc3cccc4cccc(c34)NC2=O)cc1 (stereo unspecified)	-20.0%	nt	-34.4%	nt
Cc1ccc(SCc2cn3c(C)cc(C)nc3n2)cc1	8.1%	69.5*	-3.2%	23.2*
O=C(Cn1c(=O)nc(-c2ccccc2)c2ccccc21)NCc1ccccc1Cl	0.0%	nt	-1.8%	nt
COc1ccccc1CCNC(=O)c1csc2c1CCCC2	40.8%	37.8*	14.5%	13.1
CCOC(=O)C1CCN(Cc2nnnn2CCc2ccccc2)CC1	-1.4%	45.9	-23.7%	40.6*
CCc1c(C)sc2c1CCN(Cc1ccc(F)cc1)C2c1ccccc1 (stereo unspecified)	0.0%	nt	-5.4%	nt
CC1(C)CC(=O)C2=C(C1)Oc1nc3ccccc3cc1C2C(C#N)C#N (stereo unspecified)	8.91µM*	-3.4	0.0%	-0.9
CC1C(=O)NN=C1C(=O)N/N=C/c1cccs1 (stereo unspecified)	0.0%	86.1*	4.0%	19.4*
Cc1cc(C)cc(NC2=CC(=O)CC(c3ccco3)C2)c1 (stereo unspecified)	-11.5%	42.7	-10.7%	-6.0
O=C1C(Nc2ccccc2)=CC(c2ccc(Br)cc2)N1c1ccccc1 (stereo unspecified)	-1.5%	nt	?	nt
COc1ccc2c(c1)Sc1ccccc1N2CCN(C)C	-11.7%	-12.6	-4.5%	-1.6
CCOC(=O)C1CCN(C(=O)CCS(=O)(=O)Cc2ccccc2)CC1	0.4%	-2.7	44.7µM*	-5.6
CCCN(CCC)C(=O)CSc1nnc2cc(C)c3ccccc3n12	-11.4%	nt	-2.8%	nt
Nc1nonc1-c1nc2ccccc2n1CC(=O)N/N=C/c1ccc(-c2ccccc2C(=O)O)o1	4.6%	7.1	39.8µM*	7.2
SMILES	FMDV inh	Shiga inhibitor	Sm TGR block	Cycloheximide cs
COc1cccc(NC(=O)c2oc3ccc(S(=O)(=O)N4CCC5(CC4)OCCO5)cc3c2C)c1	-25.6%	nt	7.3%	nt
COC(=O)CCCCCn1c(-c2ccccc2)cn2c3c(=O)n(C)c(=O)n(C)c3nc12	-2.3%	nt	0.8%	nt
Cc1ccccc1-c1noc(-c2ccc(N3CCCC3)c([N+](=O)[O-])c2)n1	-32.1%	nt	-1.3%	nt
O=C(/C=C/c1ccc(Br)cc1)c1ccco1	?	64.0*	-32.4%	29.2*
Cc1cccc2cc(CN(C(=O)c3ccc(C(F)(F)F)cc3)C3CC3)c(N3CCC(O)CC3)nc12	-10.9%	nt	nt	nt
COc1ccc(NC(=O)c2ccccc2NC(=O)c2cccs2)cc1	-21.4%	15.1	-0.2%	8.6
Cc1cccc2c3c(ccc12)C1=C(C(=O)C3=O)[C@@H](C)CO1	nt	19.4	nt	29.1
CCCCCC(=O)Cc1cc(O)cc2c1C(=O)Oc1cc(O)c(C(=O)O)c(CCCCC)c1O2	-11.2%	-7.9	35.5µM*	-2.8
c1ccc(-c2noc(-c3cccnc3NCc3ccco3)n2)cc1	13.5%	nt	3.4%	nt
CC(=O)O[C@@H]1CC2C(C)(C)C(=O)C=C[C@]2(C)C2CC[C@]3(C)C(=CC[C@H]3C3CO[C@@H](C(C)(C)O)[C@H](O)C3)[C@@]21C (stereo partly specified)	-6.9%	nt	nt	nt
CCC(C)c1ccc(NC(=O)N2CCOCC2)cc1 (stereo unspecified)	55.0%	68.2*	-16.1%	41.4*
O=C(Nc1nccs1)c1ccc(CSc2nnnn2-c2ccccc2)cc1	-17.3%	40.6	2.0%	44.3*
COc1ccc(CCNC(=O)CCc2cn(Cc3ccc(C)cc3)c3ccccc23)cc1OC	-17.8%	nt	-0.5%	nt
COc1ccc(OCCC(=O)Nc2ccccc2)cc1	32.3%	26.2*	12.2%	16.9*
COc1ccc(N2CC(NC(=O)c3c(F)cccc3Cl)CC2=O)cc1OC (stereo unspecified)	2.0%	nt	0.1%	nt
O=C(Nc1ccc2ccccc2c1)NC1CCS(=O)(=O)C1 (stereo unspecified)	23.3%	88.0	47.1%	13.6*
CCC(C)(C)n1nnnc1C(c1ccc(OC)c(OC)c1)N1CCN(c2cccc(OC)c2)CC1 (stereo unspecified)	-8.5%	-6.7	?	-2.5
CCN(C(=O)CSc1ncc(S(=O)(=O)c2ccc(C)c(Cl)c2)c(=O)[nH]1)c1cccc(C)c1	11.8%	nt	-3.5%	nt
CC(C)C(C)(C#N)NC(=O)CSc1nc2scc(-c3ccco3)c2c(=O)n1-c1ccccc1 (stereo unspecified)	-7.3%	-11.9	?	-1.2
COc1ccc(C(CNC(=O)c2cc(C)oc2C)N2CCOCC2)cc1 (stereo unspecified)	95.8%	52.5	28.2µM*	-1.7
Cc1ccc2nc(NC(=O)CN3CCOCC3)sc2c1	nt	64.0*	-10.8%	32.8*
Fc1cccc(-c2cc3nc(-c4ccccc4)cc(N4CCC5(CC4)OCCO5)n3n2)c1	-26.7%	-0.7	9.7%	-4.2
CCC(=Nc1ccccc1O)C1=C(O)CC(c2ccccc2)CC1=O (stereo unspecified)	-14.5%	34.0	-33.0%	10.8*
O=C(Nc1ccc(F)cc1)Nc1ccc(Cl)cn1	60.7%	61.5*	3.9%	23.1*
Cc1ccc(-c2ccc(/C=N/NC(N)=S)o2)cc1	33.6%	58.1*	2.8%	28.1*
Cn1cc(C(=O)NCCc2ccccc2)c(=O)c2cc(S(=O)(=O)N3CCCCC3)ccc21	-5.3%	nt	7.9%	nt
CCOC(=O)C1CCC(CN(Cc2c(Cl)cccc2Cl)S(=O)(=O)c2ccc(F)c(C)c2)CC1 (stereo unspecified)	-15.3%	nt	10.6%	nt
O=C(CSc1nnc2[nH]c(=O)cc(-c3ccccc3)n12)Nc1cc(C(F)(F)F)ccc1Cl	?	nt	12.2%	nt
